Each structure is given as a SMILES string. This is part of a sample that, as a whole, favours compounds with a hit. Of some 83,000 tested, about 20% had one in any assay.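 Treatment: one concentration, 48 hours, 96-well format. Scoring: percent growth, with anything below 10 considered active.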 A number with no mark means an inactive call.

The assay concerns HL-60(TB) leukemia. Kind of assay: NCI-60 one-dose screen, 48 h (100 = growth as untreated, 0 = no growth, -100 = all killed). To be noted: 10 µM unless noted.
Take `N#Cc1ccc(OC(=O)Nc2c(Cl)cc(Cl)cc2Cl)cc1`: the growth was 102%.
For `CC1(C)C2=C(C(=O)N1Cc1ccccc1)C(c1ccco1)N(C(=O)C1CCC1)CCN2` (stereo not drawn) the value was 99.1%.
For `NC(N)=Nc1cc2ccccc2c2ccccc12` the value was 46.4%.

(Values after PubChem BioAssay (NCI).)
